Data as given in PubChem BioAssay AID720540 (National Center for Advancing Translational Sciences (NCATS), 2013).
The campaign covered roughly 1,300 compounds. About 460 (35%) were called active. Not shown: some 39% with an inconclusive outcome. The list shows a part of the results. Unmarked numbers belong to inactive results. Calls come from the whole dose curve; as a rule, active = well fitted inhibition curve with a large enough effect; inconclusive = small, poorly fitted or top-dose-only effect; inactive = flat fitted curve, though single readings scatter.

The compounds below were run against Protein phosphatase EYA2 (Homo sapiens) (UniProt O00167) (assay: qHTS for Inhibitors of the Phosphatase Activity of Eya2: Confirmatory Assay for Cherry-picked Compounds). Details: purified EYA2 phosphatase activity, qHTS confirmation; series mostly up to 46.1 µM; activity change, negative = inhibition: at the top concentration.
Protein phosphatase EYA2 (Homo sapiens), sequence (O00167 whole entry, looked up): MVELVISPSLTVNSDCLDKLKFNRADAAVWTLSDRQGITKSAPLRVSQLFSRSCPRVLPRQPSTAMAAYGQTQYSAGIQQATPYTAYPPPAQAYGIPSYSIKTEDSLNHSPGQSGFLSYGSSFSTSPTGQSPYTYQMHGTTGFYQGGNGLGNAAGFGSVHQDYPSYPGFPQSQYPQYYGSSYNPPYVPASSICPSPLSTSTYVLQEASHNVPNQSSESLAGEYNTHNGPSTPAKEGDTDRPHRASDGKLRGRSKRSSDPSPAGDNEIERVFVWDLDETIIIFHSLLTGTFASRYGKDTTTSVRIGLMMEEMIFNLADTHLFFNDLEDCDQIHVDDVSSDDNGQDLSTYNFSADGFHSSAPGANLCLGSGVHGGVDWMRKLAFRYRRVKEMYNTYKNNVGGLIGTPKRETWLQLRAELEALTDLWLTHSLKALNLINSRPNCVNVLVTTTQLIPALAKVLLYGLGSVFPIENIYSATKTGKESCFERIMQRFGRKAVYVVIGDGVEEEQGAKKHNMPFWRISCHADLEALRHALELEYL
Outline: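 Eya2 (0.2 uM working solution) preincubated 10 min at room temperature with compound in pH 7.5 HEPES buffer with MgCl2, BSA, DTT. OMFP added (50 uM working solution), 10 min more; fluorescence 485/525 nm, normalized to EGTA and DMSO.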
Note: nearly all actives have a fitted effect of over 65% in size.
Potency is the fitted concentration of half-maximal effect.
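Throughout, for activity change, negative = inhibition: 0% = DMSO wells and -100% = EGTA control giving full inhibition.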

| SMILES | activity change, negative = inhibition [%] | Potency |
| --- | --- | --- |
| CCC(=O)c1cn(CC(=O)Nc2c(C)cccc2C)c2ccccc12 | -9.78 |  |
| O=C(Oc1ccc(C(=S)N2CCOCC2)cc1Br)c1ccccc1F |  | 16.9 µM (active) |
| O=C(Cc1ccccc1F)Nc1cccc(S(=O)(=O)N2CCCCC2)c1 | -11.9 |  |
| CC12CC3(C)CC(C)(C1)CC(C(=O)NC(=S)N1CCOCC1)(C2)C3 | -20 |  |
| Cc1ccc(NC(=O)c2cc3c(CO)cnc(C)c3oc2=Nc2cccc(C(N)=O)c2)cc1 | -28.9 |  |
| CN(C)c1ccc(/C=C2\C=Cc3ccccc32)cc1 |  | 6.01 µM (active) |
| COc1ccc(NC(=O)c2ccc(COc3ccccc3)o2)c(OC)c1 | -18.8 |  |
| COc1ccc(NC(=O)c2cc(-c3ccco3)nc3ccccc23)cn1 | -26.4 |  |
| FC(F)(F)c1ccc(CN2C[C@@H]3C(c4ccc(Cl)nc4)C4(c5cccnc5)CC3(C4)[C@H]2c2ccccc2)cc1 (stereo not given in full) | -20.4 |  |
| Cc1ccccc1C(=O)NC(=S)Nc1ccccc1N1CCCC1 |  | 13.5 µM (active) |
| Oc1c(Cl)cc(CN2CCOCC2)c2cccnc12 |  | 0.478 µM (active) |
| Cn1cccc1/C=N/N1CCN(Cc2cccc3ccccc23)CC1 |  | 15.1 µM (active) |
| Cc1ccc(C(=O)CSc2nnc(CNc3nc(-c4ccccc4)cs3)n2C)cc1 |  | 7.57 µM (active) |
| O=C(CCS(=O)(=O)c1ccc(Br)cc1)N1CCCCCC1 | -25.4 |  |
| COc1cc(OC)c(OC)cc1/C=C1\C=Cc2ccccc21 |  | 8.49 µM (active) |
| COCc1nnc(NC(=O)c2ccc(S(=O)(=O)N3CCOCC3)cc2)o1 | -28.2 |  |
| Cc1nc2c(C(=O)Nc3ccc(N4CCCC(O)C4)cc3)snc2c(=O)[nH]1 (stereo not given) | -21.6 |  |
| COc1ccc(-c2cn3c(C)c(C(=O)NCc4ccc5c(c4)OCO5)sc3n2)cc1 | -15.9 |  |
| CC1C=CCC2C(=O)N(c3ccc(OC(=O)c4cccs4)cc3)C(=O)C12 (stereo not given) |  | 3.38 µM (active) |
| Cc1ccc(CNC(=O)C2CCN(S(=O)(=O)c3ccc4nc5c(c(C(=O)O)c4c3)CC(C)CC5)CC2)cc1 (stereo not given) |  | 8.49 µM (active) |

| SMILES | activity change, negative = inhibition [%] | Potency |
| --- | --- | --- |
| Nc1nccnc1C(=O)OCC(=O)Nc1ccc2[nH]c(=O)[nH]c2c1 |  | 13.5 µM (active) |
| O=[N+]([O-])c1ccc([N+](=O)[O-])c(Nc2ccc(N3CCOCC3)cc2)c1 |  | 10.7 µM (active) |
| CCOc1ccc(C2C3=C(Nc4nc(N)[nH]c(=O)c42)c2ccccc2C3=O)cc1 (stereo not given) |  | 2.69 µM (active) |
| Cn1nc(C(=O)Nc2nc3ccccc3[nH]2)c2ccccc2c1=O |  | 16.9 µM (active) |
| COc1ccc(CCNc2nc(-c3ccccn3)cs2)cc1OC |  | 7.57 µM (active) |
| CC(=O)Nc1ccc(NC(=O)COc2ncnc3ccccc23)cc1 | -5.31 |  |
| COc1ccc(N2CCN(C(c3ccco3)c3sc4nc(C)nn4c3O)CC2)cc1 (stereo not given) | -27.1 |  |
| NC(=O)C1CCN(CC(=O)Nc2ccc3c(c2)OCO3)CC1 | 22.6 |  |
| CC(=O)N1CCN(/[N+]([O-])=N/Oc2ccc([N+](=O)[O-])cc2[N+](=O)[O-])CC1 |  | 19 µM (active) |
| CC1=NN(c2ccccc2)C(=O)/C1=C\C=C1/N(C)c2ccccc2C1(C)C |  | 7.57 µM (active) |
| OC(c1ccc(Cl)cc1)c1nccc2ccccc12 (stereo not given) | -9.24 |  |
| CC(=O)Nc1ccc(S(=O)(=O)N2C3CCCC2CC(NC(=O)C2CCCCC2)C3)cc1 (stereo not given) | -9.63 |  |
| C[C@](N)(Cc1ccc(O)c(O)c1)C(=O)O | -6 |  |
| O=C(CSc1nnc(CNC(=O)c2ccccc2)o1)Nc1nccs1 | -23.7 |  |
| COc1cc(N(C)C)c(OC)cc1/C=C1\C=Cc2ccccc21 |  | 5.36 µM (active) |
| COc1cc(/C=C2\C(C)=C(C#N)c3nc(N)c(C#N)c(C)c32)ccc1OCC(=O)O |  | 16.9 µM (active) |
| CSc1ccc(CNc2ncc(-c3cccc([N+](=O)[O-])c3)n2C)cc1 |  | 19 µM (active) |
| COc1ccc(C2CC(c3ccccc3OC(=O)/C=C/c3ccccc3)=NN2C(C)=O)cc1 (stereo not given) |  | 19 µM (active) |
| CCN(CC)CCNC(=O)c1ccc(N)cc1 | -4.89 |  |
| COc1ccc(N2CCN(Cc3ccc(Br)s3)CC2)cc1 |  | 10.7 µM (active) |

| SMILES | activity change, negative = inhibition [%] | Potency |
| --- | --- | --- |
| CCCc1nc(N2CCN(C)CC2)c2sc(=S)n(-c3ccccc3)c2n1 | -21.6 |  |
| Nc1nc2c(c(=O)[nH]1)C(c1cccc3ccccc13)C1=C(N2)c2ccccc2C1=O (stereo not given) |  | 7.57 µM (active) |
| CCCC[C@@]1(C2CCCC2)Cc2cc(OCC(=O)O)c(Cl)c(Cl)c2C1=O | -29 |  |
| COc1ccc(S(=O)(=O)c2c(O)c3ccc(C(=O)Nc4cccc(F)c4)cc3[nH]c2=O)cc1 |  | 0.338 µM (active) |
| CCOC(=O)C1CCCN(C2=C(NS(=O)(=O)c3ccc(Br)cc3)C(=O)c3ccccc3C2=O)C1 (stereo not given) |  | 9.53 µM (active) |
| CN(CCCc1cnc[nH]1)C(=S)NCCCN(Cc1ccc(Cl)cc1)c1ccc(Br)cn1 |  | 19 µM (active) |
| O=C(O)c1ccc2c(=O)n3cc(C(=O)c4ccccc4O)cc(Cl)c3nc2c1 |  | 15.1 µM (active) |
| C/C=C/c1ccc(OCCSc2nc(C)cc(=O)[nH]2)c(OC)c1 |  | 13.5 µM (active) |
| O=C(c1cccc(S(=O)(=O)Nc2ccccc2Cl)c1)N1CCN(c2ccccc2O)CC1 |  | 19 µM (active) |
| O=C(CN1C(=O)c2ccccc2C1=O)Nc1nc(-c2cccc([N+](=O)[O-])c2)cs1 | -5.34 |  |
| CCOc1cc(C=NNC(=O)c2cccc(S(=O)(=O)N3CCCC3)c2)ccc1O |  | 6.01 µM (active) |
| Cc1cc(=O)n2nc(N3CCCC(C(=O)Nc4ccc(C)c(C)c4)C3)sc2n1 (stereo not given) | -29.7 |  |
| CN(C)C(CNC(=O)c1ccc2c(c1)S(=O)(=O)c1ccccc1C2=O)c1ccco1 (stereo not given) | -29.2 |  |
| CN1N/C(=C\c2ccccc2)N=C2C(=O)N(C)C(=O)N=C21 |  | 12 µM (active) |
| Cc1cccc(N2CCN(C(=O)C3COc4ccccc4O3)CC2)c1C (stereo not given) | -9.42 |  |
| NC(=O)c1nc(C(=O)N2CCCCC2)c2ccccc2n1 | -4.08 |  |
| O=C(c1cccs1)N1CCC(c2nc3c(nnn3Cc3cccc(Cl)c3)c(=O)[nH]2)CC1 |  | 10.7 µM (active) |
| O=c1cc(CSc2ccc(Cl)cc2)nc(-c2ccccn2)[nH]1 |  | 2.13 µM (active) |
| CC1Cc2ccccc2N1NC(=O)c1ccc(Cl)c(S(N)(=O)=O)c1 (stereo not given) | -5.79 |  |
| O=S(=O)(O)c1ccc(O)c2cc(Nc3ccccc3)ccc12 |  | 7.57 µM (active) |
